Source: PubChem BioAssay AID1159580 (chemical genetic matrix, 2015)
Among all 5,500 compounds or so, about 2,000 (36%) were called active. Another 18% or so got no clear call; they are omitted. Rule as the data show it: active = normalized growth mostly below about 0.91 (no sharp cut-off); inconclusive = no clear call, values can overlap the other calls; inactive = mostly above about 0.92. Some of the results follow.

Assay: chemical genetic growth profiling, strain panel (AID 1159580);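 also: tested at 20 µM; growth read once vehicle control cultures reached saturation at 30 °C; 1 = growth at the plate median or of vehicle wells; lower values mean less growth of the strain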
Conditions: S. cerevisiae deletion strains, growth OD
[1] = locus YDL101C, strain DUN1, hits give low values
[2] = locus YHR030C, strain SLT2, hits give low values

Measured: normalized growth

Cc1cccc(Cn2nc(C(C)(C)C)cc2C(=O)O)c1
inactive: locus YAL013W, strain DEP1, hits give low values 0.96 | locus YBR229C, strain ROT2, hits give low values 0.96 | locus YCL061C, strain MRC1, hits give low values 1 | [1] 0.978 | locus YDR150W, strain NUM1, hits give low values 0.98 | locus YEL061C, strain CIN8, hits give low values 0.998 | locus YGR078C, strain PAC10, hits give low values 0.97 | [2] 1.03 | locus YHR087W, strain rtc3, hits give low values 0.949 | locus YJL187C, strain SWE1, hits give low values 0.973 | locus YJR043C, strain POL32, hits give low values 0.971 | locus YJR075W, strain HOC1, hits give low values 0.963 | locus YKL190W, strain CNB1, hits give low values 0.982 | locus YLR039C, strain RIC1, hits give low values 0.882 | locus YLR058C, strain SHM2 (second series), hits give low values 0.969 | locus YLR085C, strain ARP6, hits give low values 1.02 | locus YLR262C, strain YPT6, hits give low values 0.905 | locus YML094W, strain GIM5, hits give low values 1 | locus YMR219W, strain ESC1, hits give low values 0.946 | locus YMR263W, strain SAP30, hits give low values 0.998 | locus YNL153C, strain GIM3, hits give low values 0.985 | locus YNL298W, strain CLA4 (second series), hits give low values 0.997 | locus YNL322C, strain KRE1, hits give low values 0.946 | locus YNR030W, strain Alg12, hits give low values 1 | locus YPL055C, strain LGE1, hits give low values 0.978 | locus YPL241C, strain CIN2, hits give low values 1.01 | locus YPR135W, strain CTF4, hits give low values 0.986

CC(C)(C)c1cc(C(=O)NNc2cccc(Cl)c2)n(Cc2ccccc2)n1
active: locus YLR113W, strain HOG1, hits give low values 0.787
inactive: locus YAR019C, strain CDC15, hits give low values 0.98 | locus YBL105C, strain PKC1, hits give low values 0.978 | locus YBR135W, strain CKS1, hits give low values 0.983 | locus YBR136W, strain MEC1, hits give low values 0.973 | locus YBR160W, strain CDC28, hits give low values 0.975 | locus YDL017W, strain CDC7, hits give low values 0.987 | locus YDL028C, strain MPS1, hits give low values 0.975 | [1] 0.955 | locus YDL108W, strain KIN28, hits give low values 0.978 | locus YDL132W, strain cdc53, hits give low values 0.969 | locus YDL214C, strain PRR2, hits give low values 0.917 | locus YDR052C, strain DBF4, hits give low values 0.976 | locus YDR054C, strain cdc34, hits give low values 0.979 | locus YDR226W, strain ADK1, hits give low values 0.985 | locus YDR477W, strain SNF1, hits give low values 0.923 | locus YER123W, strain YCK3, hits give low values 0.832 | locus YER133W, strain GLC7, hits give low values 0.926 | locus YFL009W, strain cdc4, hits give low values 0.992 | locus YFL029C, strain CAK1, hits give low values 0.939 | locus YFR003C, strain YPI1, hits give low values 0.99 | locus YFR019W, strain FAB1, hits give low values 0.911 | locus YFR028C, strain CDC14, hits give low values 0.974 | locus YGR040W, strain KSS1, hits give low values 0.906 | locus YGR052W, strain FMP48, hits give low values 0.922 | locus YGR092W, strain DBF2, hits give low values 0.822 | [2] 0.862 | locus YHR079C, strain IRE1, hits give low values 0.927 | locus YHR082C, strain KSP1, hits give low values 0.962 | locus YHR205W, strain SCH9, hits give low values 0.894 | locus YIL147C, strain SLN1, hits give low values 0.981 | locus YJL095W, strain BCK1, hits give low values 0.825 | locus YJL128C, strain PBS2, hits give low values 0.956 | locus YJL157C, strain FAR1, hits give low values 0.892 | locus YJR016C, strain ILV3, hits give low values 0.985 | locus YJR066W, strain TOR1 (second series), hits give low values 0.884 | locus YJR066W, strain TOR1, hits give low values 0.935 | locus YKL048C, strain ELM1, hits give low values 0.889 | locus YKL067W, strain YNK1, hits give low values 0.935 | locus YKL101W, strain HSL1, hits give low values 0.917 | locus YKL193C, strain SDS22, hits give low values 0.96 | locus YKL203C, strain TOR2, hits give low values 1.01 | locus YLR133W, strain CKI1, hits give low values 0.882 | locus YLR403W, strain SFP1, hits give low values 0.913 | locus YML070W, strain DAK1, hits give low values 0.887 | locus YMR001C, strain CDC5, hits give low values 0.975 | locus YMR205C, strain PFK2 (second series), hits give low values 0.923 | locus YMR277W, strain FCP1, hits give low values 0.988 | locus YNL006W, strain LST8, hits give low values 0.986 | locus YNL020C, strain ARK1, hits give low values 0.887 | locus YNL161W, strain CBK1, hits give low values 0.978 | locus YNL183C, strain NPR1, hits give low values 0.965 | locus YNL207W, strain RIO2, hits give low values 0.974 | locus YNL222W, strain SSU72, hits give low values 0.982 | locus YNL307C, strain MCK1 (second series), hits give low values 0.816 | locus YOL078W, strain AVO1, hits give low values 0.96 | locus YOL136C, strain PFK27, hits give low values 0.86 | locus YOR061W, strain CKA2, hits give low values 0.847 | locus YOR119C, strain RIO1, hits give low values 0.978 | locus YOR231W, strain MKK1, hits give low values 0.869 | locus YOR329C, strain SCD5, hits give low values 0.978 | locus YPL031C, strain PHO85, hits give low values 0.94 | locus YPL153C, strain RAD53, hits give low values 0.925 | locus YPL204W, strain HRR25, hits give low values 0.889 | locus YPL209C, strain IPL1, hits give low values 0.972 | locus YPL256C, strain CLN2, hits give low values 0.863 | locus YPR025C, strain CCL1, hits give low values 0.981 | locus YPR106W, strain ISR1, hits give low values 0.969 | locus YPR111W, strain DBF20, hits give low values 0.978 | strain NNK1, hits give low values 0.961 | strain TSCII, hits give low values 0.966
